Data from the supplement of paper PMC3334620.
The full ranking holds about 33,000 sequences; the median of “E-score (-0.5 to 0.5)” is about -0.0059, and the highest 2% start at about 0.26. The sample as a whole holds a higher share of the highest values than the screen did.

target: T1, Cin5 (UniProt P40917); experiment: PBM E-score (8-mer binding enrichment) (E-score (-0.5 to 0.5)); higher = stronger / more preferred TF binding; conditions: protein concentration: 100 nM; construct: GST-full length
T1 sequence: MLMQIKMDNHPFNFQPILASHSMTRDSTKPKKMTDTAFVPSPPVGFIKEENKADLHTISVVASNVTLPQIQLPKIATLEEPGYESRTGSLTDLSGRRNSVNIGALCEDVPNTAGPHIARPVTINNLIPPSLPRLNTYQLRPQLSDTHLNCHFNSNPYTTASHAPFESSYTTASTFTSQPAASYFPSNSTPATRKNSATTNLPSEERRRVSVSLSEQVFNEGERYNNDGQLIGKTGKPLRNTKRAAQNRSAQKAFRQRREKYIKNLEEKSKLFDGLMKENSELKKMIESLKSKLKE
Procedure, shortened: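 PURExpress in vitro transcription/translation supplied GST-tagged yeast transcription factors, either full-length or DNA-binding domain. Applied at about 100-200 nM to universal all-10-mer Agilent arrays double-stranded by primer extension, the bound protein was detected with fluorescent anti-GST. E-scores, modified Wilcoxon-Mann-Whitney statistics, were given by the Universal PBM Analysis Suite to ungapped eight-base words pooled with their reverse complements after masliner normalisation.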

Row | Sequence | PBM E-score
1 | AAGTAACA | 0.316
2 | ATAATCCA | 0.225
3 | GGATCAAA | 0.0839
4 | ATGTGGTG | 0.114
5 | ACTCATCT | 0.156
6 | ATATTTTA | 0.201
7 | AACGCTAT | 0.0739
8 | GAAGAATC | 0.00251
9 | AACAATAA | 0.257
10 | CTATATTA | 0.325
11 | ATGAATAG | 0.148
12 | CAACTCTG | -0.112
13 | AACTCCCT | -0.142
14 | CCCATCAG | -0.165
15 | ATGTCATA | 0.299
16 | CCCAGTTC | 0.175
17 | TCTAGAGA | -0.228
18 | GCGTCCAC | -0.283
19 | CCCACCCC | 0.24
20 | CCACGCAG | -0.0201
21 | TCGTGGAA | 0.263
22 | AACTTGCG | -0.0652
23 | AGGATCGC | -0.0224
24 | CGTGGTCA | -0.0679
25 | AACAATTA | 0.295

Row | Sequence | PBM E-score
26 | ATTATACG | 0.257
27 | CAACAGTA | 0.0302
28 | TTAGTAAA | 0.269
29 | GTCGCGAC | 0.317
30 | ATCTGGGC | -0.0822
31 | ATGTATTG | 0.304
32 | GCACCGAC | -0.0796
33 | ACTTCTAT | 0.0803
34 | GTATAAGA | 0.0464
35 | CCGATTAC | 0.23
36 | AATTATGT | 0.304
37 | AGTGCCGC | -0.124
38 | ACCTAATA | 0.246
39 | GCCACGCC | -0.127
40 | CATGTTGA | 0.293
41 | CGATTACC | 0.143
42 | AGGCGGAA | -0.0282
43 | GATAATCC | 0.17
44 | GCACCACA | -0.122
45 | GGCCAGAC | -0.24
46 | ACCAACGC | -0.0288
47 | AAACATAC | 0.0238
48 | ACTACTAA | 0.177
49 | CTCGTAAC | 0.129
50 | GTAAGCAA | 0.419

Row | Sequence | PBM E-score
51 | CGGAACGC | 0.0289
52 | ACCCTTAG | -0.101
53 | GAGCGGAC | -0.251
54 | GCGTAACC | 0.0286
55 | GGACAGGA | -0.275
56 | GAGACGAA | 0.0297
57 | CTAAGCAA | 0.076
58 | AAATTAAA | 0.214
59 | CCTATCCG | -0.0857
60 | CATTATAC | 0.287
61 | ATAACATG | 0.0972
62 | TATAGATA | 0.176
63 | CAAAGATA | 0.12
64 | CCCCTCGA | 0.0859
65 | AGCACGAT | 0.0861
66 | AATACTGG | 0.129
67 | AGCAAGGC | -0.0671
68 | AGTATATA | 0.346
69 | CTCCGCCC | -0.173
70 | ACGTTGGC | -0.143
71 | AATTCGCT | 0.325
72 | AACCCCCC | -0.468
73 | AATCGCTA | -0.0414
74 | CGTATTAA | 0.106
75 | ATTTCTCC | 0.0831

Row | Sequence | PBM E-score
76 | ATATTGAG | 0.266
77 | CATTAGTA | 0.188
78 | CCACTTAA | 0.0597
79 | CCCGAGTA | 0.15
80 | ATATAACC | 0.188
81 | GTCATATA | 0.168
82 | ATATAAGA | 0.301
83 | TAAGATTA | 0.274
84 | CGGGGAAG | -0.0981
85 | AAGTAATC | 0.339
86 | ATGTATCG | 0.232
87 | CTTATCAA | 0.278
88 | AGCCTTGC | -0.0563
89 | CCCATATA | 0.178
90 | ACGAGTCA | -0.257
91 | AGATGATC | 0.119
92 | AATCACCG | 0.0462
93 | AATGGAAC | 0.103
94 | AGAGGACC | -0.22
95 | ACATTCGA | 0.0628
96 | AGCCACCT | -0.192
97 | AGTTTTTG | 0.107
98 | CTTGCTTA | 0.229
99 | AATATTCA | 0.24
100 | AGTCCCTA | -0.176

Row | Sequence | PBM E-score
101 | AATGTAAG | 0.319
102 | CTTACATC | 0.213
103 | AGCCGACG | -0.0574
104 | CAACGCCA | -0.074
105 | CTTATGTA | 0.361
106 | CCGGTAGG | -0.163
107 | ATACTGAC | 0.192
108 | GTAAAAGA | 0.0603
109 | ATTCCGCG | 0.261
110 | ACTGTCGG | -0.186
111 | AATAATCA | 0.257
112 | AAAGCTGA | -0.056
113 | CTACACCA | -0.00077
114 | GCTTACCC | 0.00966
115 | ATTCCGCC | 0.215
116 | CGCGATTA | 0.263
117 | AGATATTA | 0.168
118 | GGAACCCA | -0.0933
119 | CCCACTAC | 0.0221
120 | GGCGGAAA | 0.088
121 | ATATAAAT | 0.28
122 | ACAATACG | 0.05
123 | ACAATATA | 0.269
124 | TAATACTA | 0.372
125 | CAGCATGC | -0.0241

Row | Sequence | PBM E-score
126 | CACTCGGG | -0.117
127 | GAAGCTTA | 0.171
128 | AGCGTAAT | 0.13
129 | TAATCCAA | 0.283
130 | AACATGTG | 0.257
131 | AAAAACCA | 0.0166
132 | ATTACTAC | 0.145
133 | ACTTACAC | -0.04
134 | AGTACGAA | 0.167
135 | CACGAGAC | -0.11
136 | GAATCAAA | 0.142
137 | GTATATTA | 0.219
138 | GAATCTGA | -0.0334
139 | AGGGCACG | -0.206
140 | ACGCGCGC | 0.158
141 | GTGCCGTA | 0.0613
142 | ATTAGTAG | 0.0962
143 | GATGCAAC | -0.0342
144 | ATAAATAG | 0.102
145 | AATAATGG | 0.226
146 | CATGGGGA | -0.0804
147 | AAAAGGGA | -0.1
148 | GGTAGCAC | -0.152
149 | CCTTTGCA | -0.0748
150 | AATTATCT | 0.331

Row | Sequence | PBM E-score
151 | AAGAACAA | 0.197
152 | CATAATCC | 0.265
153 | ATTGGGGA | 0.00734
154 | ATCTAATG | -0.00795
155 | CCTGCGTA | -0.115
156 | CGCATGAA | 0.116
157 | AACATACG | 0.171
158 | TTAAATAA | 0.313
159 | AAGGGGAG | -0.252
160 | AAACAATT | 0.154
161 | AACCCTGA | 0.131
162 | CATTGCTC | -0.157
163 | GATATTGA | 0.0812
164 | CTCTGGAC | 0.0765
165 | CCTAATTA | 0.0517
166 | GTATGAGA | 0.144
167 | GACCAGTC | -0.195
168 | CCGTTACG | 0.0353
169 | CCACATAA | 0.184
170 | AGCGCTTA | 0.157
171 | CACGATAG | 0.139
172 | GTAGATTA | 0.232
173 | GCTACATA | 0.0756
